SMILES strings stand for the structures. Hit rate of the full screen: of about 310,000 compounds, about 1,000 (0.32%) were called active. Only a sample is shown. Potency and affinity values are given separately. Unmarked numbers belong to inactive results. How the calls were made is not given here.

This passage reports inhibition results from PubChem BioAssay AID1850 (Southern Research Specialized Biocontainment Screening …, 2009).

This experiment in a line: PhoP regulon inhibitors, Salmonella typhi PhoP promoter GFP reporter, confirmatory (AID 1850).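 Further: 0% = induced wells with vehicle and 100% = uninduced wells.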 The note with it: fluorescence, 4 h, at 50 µM, active compounds read high.
For the molecule `O=C(NCCF)C1Nc2ccc(OC(F)(F)F)cc2C2C=CCC12` (stereo not given), the inhibition was 9.88%. In the case of `C=CCN(C(=O)c1csnn1)C(C(=O)NCc1ccccc1)c1c(F)cccc1Cl` (stereo not given), the inhibition was -1.14%. Consider `CN(CC(=O)N1CCN(c2cccc(Cl)c2)CC1)S(=O)(=O)c1cccs1`, for which the inhibition was 2.82%. For `CCOC(=O)C(C)NC(=O)CCc1nnc2ccc(N3CCCCC3)nn12` (stereo not given) the value was 1.43%. Under `CC(=O)c1c(C)[nH]c(C(=O)N2CCN(c3ccccn3)CC2)c1C` stands 2.98%; under `Nc1nnc(SCC(=O)OCC(=O)c2ccccc2Br)s1`, 1.19%; under `C#CCOCCOCCOCCNc1nc(N2CCN(C(=O)Cn3cc(CCCN=C(N)N)nn3)CC2)nc(N2CCN(C(=O)[C@H]([C@@H](C)CC)n3cc(CCCCN)nn3)CC2)n1`, -18%.

For `C#CCOCCOCCOCCNc1nc(N2CCN(C(=O)CCCCCCCCCCNC(=O)Cn3cc(C[C@@H](C)O)nn3)CC2)nc(N2CCN(C(=O)CCCCCCCCCCNC(=O)[C@@H]([C@H](C)O)n3cc(C)nn3)CC2)n1`, the inhibition was -25.3%. Turning to `C#CCOCCOCCOCCNc1nc(N2CCOCC2)nc(N2CCN(C(=O)CCCCCCCCCCNC(=O)[C@@H]([C@H](C)CC)n3cc(CCCCCN)nn3)CC2)n1`, the inhibition was 2.64%. For the molecule `C#CCOCCOCCOCCNc1nc(N2CCN(C(=O)CCCCCCCCCCNC(=O)[C@H](CCC(=O)O)n3cc(CCCCCN)nn3)CC2)nc(N2CCN(C(=O)CCCCCCCCCCNC(=O)[C@@H]([C@H](C)O)n3cc(C)nn3)CC2)n1`, the inhibition is -1.84%.

On to `C#CCOCCOCCOCCNc1nc(N2CCN(C(=O)CCCCCCCCCCNC(=O)Cn3cc(C[C@@H](C)O)nn3)CC2)nc(N2CCN(C(=O)CCCCCCCCCCNC(=O)[C@@H](CCC(=O)O)n3cc(CCCCCN)nn3)CC2)n1`, for which the inhibition was -25.1%.

Take `C#CCOCCOCCOCCNc1nc(N2CCN(C(=O)Cn3cc(CCCCN)nn3)CC2)nc(N2CCN(C(=O)[C@H]([C@@H](C)CC)n3cc(CCCN=C(N)N)nn3)CC2)n1`: the inhibition is 5.45%. Under `C#CCOCCOCCOCCNc1nc(N2CCN(C(=O)CCCCCCCCCCNC(=O)Cn3cc(CCCCCN)nn3)CC2)nc(N2CCN(C(=O)CCCCCCCCCCNC(=O)Cn3cc(C[C@@H](C)O)nn3)CC2)n1` stands -2.3%; under `C#CCOCCOCCOCCNc1nc(N2CCN(C(=O)CCCCCCCCCCNC(=O)Cn3cc(CCCCCN)nn3)CC2)nc(N2CCN(C(=O)CCCCCCCCCCNC(=O)[C@H](CO)n3cc(CCCCCN)nn3)CC2)n1`, 16.5%; under `CN(CC(=O)NCc1ccncc1)S(=O)(=O)c1ccc(F)cc1`, 9.34%.

For orientation: inhibition means the change of the read-out against control, counted positive when it falls.
